Measurements from PubChem BioAssay (EPA / NIEHS).
Several values for one entry are separate records, joined by “and”; a condition that tells them apart may be missing. Identical values can stand only once. Results filed as inconclusive are left out. Some compounds were tested as several samples or in several runs, with calls that do not always agree. Activity calls are given as the source filed them. The calls were made as follows, unless noted: active = hit-call score of the fitted dose curve at least 0.9, where 1 is the maximum; inactive = score below 0.9.

Legend:
[1] = target: human Retinoic Acid Receptor gamma (RARg), RARG (gene 5916) (UniProt P13631); experiment: ATG_RARg_TRANS: Attagene TRANS-FACTORIAL HepG2 Assay for human Retinoic Acid Receptor gamma (RARg) (AID 2283009; active = hit-call score of the fitted dose curve at least 0.9, where 1 is the maximum;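 as to AC50: AC50 is for reporter induction above DMSO meaning RARg activation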)
human Retinoic Acid Receptor gamma (RARg), RARG (gene 5916), sequence (P13631 whole entry, looked up, the tested form may be a part): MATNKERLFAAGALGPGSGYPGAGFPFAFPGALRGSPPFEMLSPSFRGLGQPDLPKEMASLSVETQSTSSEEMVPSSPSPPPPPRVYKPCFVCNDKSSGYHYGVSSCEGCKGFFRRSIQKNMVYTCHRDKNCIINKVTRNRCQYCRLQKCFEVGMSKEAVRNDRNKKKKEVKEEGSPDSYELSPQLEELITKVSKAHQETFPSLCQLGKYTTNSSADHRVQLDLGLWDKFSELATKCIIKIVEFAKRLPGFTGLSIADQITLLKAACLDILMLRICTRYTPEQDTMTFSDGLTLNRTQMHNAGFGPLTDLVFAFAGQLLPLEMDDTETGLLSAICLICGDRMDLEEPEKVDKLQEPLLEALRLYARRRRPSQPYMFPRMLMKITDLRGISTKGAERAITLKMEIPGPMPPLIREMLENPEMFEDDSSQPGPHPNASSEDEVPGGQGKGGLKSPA
Outline: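 Gain-of-signal relative to DMSO is reported from fluorescent capillary electrophoresis of RT-PCR reporter products. These came from HepG2 cells expressing transfected RARg-GAL4 chimeras with UAS reporters, harvested 24 h after dosing.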

[2] = target: human RAR-related Orphan Receptor beta (RORb), RORB (gene 6096) (UniProt Q92753); experiment: ATG_RORb_TRANS: Attagene TRANS-FACTORIAL HepG2 Assay for human RAR-related Orphan Receptor beta (RORb) (AID 2283010; active = hit-call score of the fitted dose curve at least 0.9, where 1 is the maximum)
human RAR-related Orphan Receptor beta (RORb), RORB (gene 6096), sequence (Q92753 whole entry, looked up, the tested form may be a part): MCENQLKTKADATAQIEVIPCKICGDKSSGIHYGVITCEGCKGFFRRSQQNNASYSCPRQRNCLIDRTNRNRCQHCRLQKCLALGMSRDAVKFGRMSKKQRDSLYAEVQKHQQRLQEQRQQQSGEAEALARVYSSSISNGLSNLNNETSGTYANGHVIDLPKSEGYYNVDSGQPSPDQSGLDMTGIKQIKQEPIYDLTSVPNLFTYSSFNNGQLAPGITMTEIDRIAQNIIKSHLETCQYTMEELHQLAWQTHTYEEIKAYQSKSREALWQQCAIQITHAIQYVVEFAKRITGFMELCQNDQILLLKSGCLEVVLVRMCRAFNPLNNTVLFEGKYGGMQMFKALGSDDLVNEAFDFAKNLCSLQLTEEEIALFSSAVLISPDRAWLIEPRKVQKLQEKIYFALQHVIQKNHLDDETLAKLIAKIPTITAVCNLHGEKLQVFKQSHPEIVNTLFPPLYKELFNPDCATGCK
Outline: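 Multiplexed transcription-factor reporter assay: HepG2 cells transiently carrying NR-Gal4/GAL4-UAS constructs, 24 h treatment, mRNA quantified by RT-PCR plus capillary electrophoresis fluorescence; activity scored as induction over DMSO.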

[3] = target: human RAR-related Orphan Receptor gamma (RORg), RORC (gene 6097) (UniProt P51449); experiment: ATG_RORg_TRANS: Attagene TRANS-FACTORIAL HepG2 Assay for human RAR-related Orphan Receptor gamma (RORg) (AID 2283011; active = hit-call score of the fitted dose curve at least 0.9, where 1 is the maximum)
human RAR-related Orphan Receptor gamma (RORg), RORC (gene 6097), sequence (P51449 whole entry, looked up, the tested form may be a part): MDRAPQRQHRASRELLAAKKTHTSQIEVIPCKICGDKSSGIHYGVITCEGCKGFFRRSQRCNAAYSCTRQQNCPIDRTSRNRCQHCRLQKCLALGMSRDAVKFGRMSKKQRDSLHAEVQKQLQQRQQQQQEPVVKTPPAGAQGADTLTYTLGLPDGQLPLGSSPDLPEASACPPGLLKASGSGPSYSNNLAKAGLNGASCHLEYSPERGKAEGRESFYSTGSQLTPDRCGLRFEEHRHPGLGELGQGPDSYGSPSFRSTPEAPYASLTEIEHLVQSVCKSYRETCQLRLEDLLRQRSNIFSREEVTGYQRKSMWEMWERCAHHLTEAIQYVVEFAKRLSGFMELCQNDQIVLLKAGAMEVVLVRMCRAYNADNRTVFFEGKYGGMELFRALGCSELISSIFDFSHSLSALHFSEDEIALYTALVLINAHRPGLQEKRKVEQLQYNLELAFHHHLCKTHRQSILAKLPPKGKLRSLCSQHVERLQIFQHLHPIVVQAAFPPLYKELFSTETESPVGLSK
Outline: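 HepG2 cells transiently transfected with GAL4-UAS reporter units and chimeric RORg-Gal4 construct; after 24 h chemical exposure, reporter mRNA measured by RT-PCR with fluorescent capillary electrophoresis, gain of signal fitted against DMSO.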

[4] = read-out: E-selectin (Homo sapiens) (UniProt P16581); experiment: BSK_3C_Eselectin: BioMAP Diversity Plus: 3C Assay for Eselectin Biomarker Activity (AID 2283015); details: primary human endothelial cells (HUVEC); actives raise or lower the signal
Outline: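 Primary human umbilical vein endothelial cells (3C system), read 24 h after compound addition; E-selectin measured by ELISA. Bidirectional curve fitting against DMSO baseline; cytotoxicity by parallel SRB total-protein staining.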

[5] = read-out: Interleukin-1 alpha (IL1a), IL1A (gene 3552); experiment: BSK_BE3C_IL1a: BioMAP Diversity Plus: BE3C Assay for Interleukin-1 alpha (IL1a) Biomarker Activity (AID 2283016); details: primary human bronchial epithelial cells; actives raise or lower the signal
Outline: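 Measured in human lung primary bronchial epithelial cells: IL-1a by ELISA at 24 h after dosing, with bidirectional fitting against DMSO.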

[6] = read-out: Monocyte Chemoattractant Protein-1 (MCP1), CCL2 (gene 6347); experiment: BSK_3C_MCP1: BioMAP Diversity Plus: 3C Assay for Monocyte Chemoattractant Protein-1 (MCP1) Biomarker Activity (AID 2283017); details: primary human endothelial cells (HUVEC); actives raise or lower the signal
Outline: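 Human umbilical vein endothelial cells (3C system) exposed to chemicals for 24 h; MCP-1 quantified by ELISA against the DMSO baseline with bidirectional fitting, and parallel SRB staining used to assess cytotoxicity.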

[7] = read-out: Monocyte Chemoattractant Protein-1 (MCP1), CCL2 (gene 6347); experiment: BSK_4H_MCP1: BioMAP Diversity Plus: 4H Assay for Monocyte Chemoattractant Protein-1 (MCP1) Biomarker Activity (AID 2283018); details: primary human endothelial cells (HUVEC); actives raise or lower the signal
Outline: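 Primary human umbilical vein endothelium is exposed to chemical for 24 h before MCP-1 is assayed by ELISA. Concentration-response fitted bidirectionally relative to DMSO.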

[8] = target: Retinoic acid receptor RXR-alpha (Homo sapiens) (UniProt P19793); experiment: ATG_RXRa_TRANS: Attagene TRANS-FACTORIAL HepG2 Assay for human Retinoid X Receptor alpha (RXRa) (AID 2283012; active = hit-call score of the fitted dose curve at least 0.9, where 1 is the maximum)
Retinoic acid receptor RXR-alpha (Homo sapiens), sequence (P19793 whole entry, looked up, the tested form may be a part): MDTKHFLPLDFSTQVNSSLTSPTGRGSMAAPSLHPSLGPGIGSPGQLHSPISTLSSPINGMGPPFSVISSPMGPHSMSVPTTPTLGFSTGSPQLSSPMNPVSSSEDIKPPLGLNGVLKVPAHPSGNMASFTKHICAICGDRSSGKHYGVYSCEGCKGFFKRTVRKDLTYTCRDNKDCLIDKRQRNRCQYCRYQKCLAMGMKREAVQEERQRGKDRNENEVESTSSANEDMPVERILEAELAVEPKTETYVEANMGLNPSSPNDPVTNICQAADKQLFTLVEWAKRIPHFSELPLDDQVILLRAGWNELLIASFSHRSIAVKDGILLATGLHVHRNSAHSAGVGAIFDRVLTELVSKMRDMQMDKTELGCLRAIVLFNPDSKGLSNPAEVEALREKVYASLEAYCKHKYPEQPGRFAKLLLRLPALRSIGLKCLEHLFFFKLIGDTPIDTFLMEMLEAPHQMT
Outline: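 Chimeric NR-GAL4 trans-activation in HepG2, 24 h treatment; reporter transcripts quantified by fluorescence on capillary electrophoresis, analysed for upward change from DMSO.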

[9] = target: human Retinoid X Receptor beta (RXRb), RXRB (gene 6257) (UniProt P28702); experiment: ATG_RXRb_TRANS: Attagene TRANS-FACTORIAL HepG2 Assay for human Retinoid X Receptor beta (RXRb) (AID 2283013; active = hit-call score of the fitted dose curve at least 0.9, where 1 is the maximum)
human Retinoid X Receptor beta (RXRb), RXRB (gene 6257), sequence (P28702 whole entry, looked up, the tested form may be a part): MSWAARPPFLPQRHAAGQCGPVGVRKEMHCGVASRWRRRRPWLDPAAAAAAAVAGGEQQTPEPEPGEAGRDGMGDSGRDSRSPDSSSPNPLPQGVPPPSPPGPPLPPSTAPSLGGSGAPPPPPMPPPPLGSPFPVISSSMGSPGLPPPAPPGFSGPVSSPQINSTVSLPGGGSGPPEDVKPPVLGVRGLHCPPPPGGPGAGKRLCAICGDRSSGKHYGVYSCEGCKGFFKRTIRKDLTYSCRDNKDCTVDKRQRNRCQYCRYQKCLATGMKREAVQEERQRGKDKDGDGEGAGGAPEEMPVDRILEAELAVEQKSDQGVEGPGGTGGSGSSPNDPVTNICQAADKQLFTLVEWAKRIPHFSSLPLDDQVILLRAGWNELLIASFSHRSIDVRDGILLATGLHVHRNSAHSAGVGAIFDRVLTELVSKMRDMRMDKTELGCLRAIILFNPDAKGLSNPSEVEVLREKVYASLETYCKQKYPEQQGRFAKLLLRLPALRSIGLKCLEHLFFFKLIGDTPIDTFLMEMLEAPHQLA
Outline: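 After a 24 h incubation with test chemical, transfected HepG2 cells carrying NR-Gal4 fusions and GAL4-UAS reporter transcription units yield RNA whose reporter cDNA is FAM-labelled, HpaI-cut and sized by capillary electrophoresis; increases over DMSO are scored.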

[10] = target: human Thyroid Receptor alpha (THRa1), THRA (gene 7067) (UniProt P10827); experiment: ATG_THRa1_TRANS: Attagene TRANS-FACTORIAL HepG2 Assay for human Thyroid Receptor alpha (THRa1) (AID 2283014; active = hit-call score of the fitted dose curve at least 0.9, where 1 is the maximum)
human Thyroid Receptor alpha (THRa1), THRA (gene 7067), sequence (P10827 whole entry, looked up, the tested form may be a part): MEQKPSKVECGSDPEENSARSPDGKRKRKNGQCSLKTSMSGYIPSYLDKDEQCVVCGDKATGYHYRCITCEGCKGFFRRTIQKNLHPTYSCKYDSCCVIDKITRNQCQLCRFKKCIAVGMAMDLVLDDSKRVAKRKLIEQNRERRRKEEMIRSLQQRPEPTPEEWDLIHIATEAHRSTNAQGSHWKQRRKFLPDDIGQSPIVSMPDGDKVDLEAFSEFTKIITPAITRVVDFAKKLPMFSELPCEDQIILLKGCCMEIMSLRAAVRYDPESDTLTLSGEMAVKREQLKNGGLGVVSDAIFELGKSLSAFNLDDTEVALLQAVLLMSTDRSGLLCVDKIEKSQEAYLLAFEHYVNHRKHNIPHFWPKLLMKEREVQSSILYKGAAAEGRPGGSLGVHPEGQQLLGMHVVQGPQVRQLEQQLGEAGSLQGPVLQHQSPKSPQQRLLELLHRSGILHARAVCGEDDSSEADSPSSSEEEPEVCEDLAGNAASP
Outline: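 HepG2 cells transiently transfected with chimeric NR-Gal4 and GAL4-UAS reporter units, dosed 24 h. Reporter mRNA quantified by RT-PCR, fluorescent labeling, HpaI digestion and capillary electrophoresis; gain-of-signal fit versus DMSO.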

Measured: AC50

E-selectin (Homo sapiens), sequence (P16581 whole entry, looked up): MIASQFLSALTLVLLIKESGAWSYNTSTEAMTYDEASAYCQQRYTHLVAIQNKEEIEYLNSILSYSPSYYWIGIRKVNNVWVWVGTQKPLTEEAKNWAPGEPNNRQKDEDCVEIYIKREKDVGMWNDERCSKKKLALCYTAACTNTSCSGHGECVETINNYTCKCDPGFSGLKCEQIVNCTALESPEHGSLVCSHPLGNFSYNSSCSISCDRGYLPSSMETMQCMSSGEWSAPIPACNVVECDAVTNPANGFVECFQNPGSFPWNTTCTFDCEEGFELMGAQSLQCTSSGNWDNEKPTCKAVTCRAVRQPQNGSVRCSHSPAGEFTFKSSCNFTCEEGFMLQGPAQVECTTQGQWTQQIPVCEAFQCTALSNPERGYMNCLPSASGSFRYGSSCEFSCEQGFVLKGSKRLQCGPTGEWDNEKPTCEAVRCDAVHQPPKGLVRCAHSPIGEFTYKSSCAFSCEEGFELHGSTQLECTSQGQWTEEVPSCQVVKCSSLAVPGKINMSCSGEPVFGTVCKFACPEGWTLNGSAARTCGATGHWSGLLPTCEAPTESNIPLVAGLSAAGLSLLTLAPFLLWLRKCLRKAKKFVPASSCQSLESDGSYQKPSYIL

CCCCCCCc1ccc(O)cc1
active: [4] 35.2 µM | [5] 35.7 µM | [6] 37.6 µM | [7] 29.1 µM
inactive: [1] | [2] | [3]

OCC(F)(F)OC(F)(F)C(F)(F)OC(F)(F)CO
not listed: [2] | [3] | [10]
inactive: all other assays above

C=CC(=O)OCC(F)(F)C(F)F
inactive: [1] | [10] | [5] | [6] | [7]
active: [4] 18.4 µM and 20.4 µM

CC(C)CBr
inactive: [1] | [2]

OCC(F)(F)OC(F)(F)C(F)(F)OC(F)(F)C(F)(F)OC(F)(F)CO
inactive: [1] | [10] | [4] | [5] | [6] | [7]
active: [7] 16.2 µM

CCCCOCCOP(=O)(OCCOCCCC)OCCOCCCC
active: [6] 3.97 µM
inactive: [1] | [3] | [4] | [5] | [7]

COP(=O)(O)OC
inactive: [1] | [3] | [4] | [5] | [6] | [7]

CC(C)(C)N(NC(=O)c1ccc(Cl)cc1)C(=O)c1ccccc1
inactive: [1] | [9]

CCOP(=O)(O)C(N)=O
inactive: [1] | [3] | [9]

O=C(O)C=CC(F)(C(F)(F)F)C(F)(F)F
not listed: [3] | [8] | [9]
inactive: all other assays above

O=S(=O)(F)C(F)(F)C(F)(F)C(F)(F)C(F)(F)C(F)(F)C(F)(F)C(F)(F)C(F)(F)F
not listed: [3] | [8] | [9]
inactive: all other assays above

O=[N+]([O-])c1ccc(Cl)c(Cl)c1
not listed: [3] | [9] | [10]
inactive: all other assays above

CCCN(CCC)c1c([N+](=O)[O-])cc(C(C)C)cc1[N+](=O)[O-]
inactive: [1] | [8] | [10] | [4] | [5]
active: [6] 32 µM | [7] 20 µM

CC(C)Nc1ccc(Nc2ccccc2)cc1
inactive: [1] | [3] | [8]
active: [4] 10.6 µM | [5] 6.48 µM | [6] 9.95 µM | [7] 6.18 µM

CCN(CC)C1CCCCC1
inactive: [1] | [3]

CCCCc1ccc(O)cc1
inactive: [1] | [8]

C=CC(=O)OCC(CC)(COC(=O)C=C)COC(=O)C=C
active: [4] 2.37 µM | [5] 5.88 µM | [6] 2.66 µM | [7] 1.9 µM
inactive: [1] | [8] | [10]

N#C/C=C/c1ccccc1
inactive: [1] | [2] | [3] | [9] | [10]

ClC1=C(Cl)C2(Cl)C3C(Cl)C(Cl)CC3C1(Cl)C2(Cl)Cl (configuration not stated)
active: [1] 7.61 µM | [9] 23.8 µM | [4] 29.7 µM | [6] 34.3 µM | [7] 12.1 µM
inactive: [8] | [5]

Cc1ccc(O)cc1C
not listed: [2] | [3]
inactive: all other assays above

O=NN1CCCC1
inactive: [1] | [3] | [10]

O=c1[nH]c2ccccc2c(=O)o1
inactive: [1] | [3]

O=C(O)C(F)(F)C(F)(F)C(=O)O
not listed: [9] | [10]
inactive: all other assays above

O=C(O)C(F)(OC(F)(F)C(F)(F)C(F)(F)F)C(F)(F)F (configuration not stated)
inactive: [1] | [2] | [3] | [10] | [4] | [5] | [6] | [7]
active: [6] 49.3 µM

CCNc1nc(Cl)nc(NC(C)(C)C)n1
not listed: [2] | [9] | [10]
inactive: all other assays above

Cc1c([N+](=O)[O-])cc2c(c1[N+](=O)[O-])C(C)(C)CC2(C)C
active: [1] 2.08 µM
inactive: [4] | [5] | [6] | [7]

c1ccc2c(c1)sc1ccccc12
inactive: [1] | [4] | [5] | [6] | [7]

c1cc2c3c(cccc3c1)CC2
not listed: [2] | [8]
inactive: all other assays above

FC(F)(F)C(F)(C(F)(F)F)C(F)(F)C(F)(F)CC1CO1 (configuration not stated)
inactive: [1] | [8] | [4] | [5] | [6] | [7]

O=S1(=O)OCC2C(CO1)C1(Cl)C(Cl)=C(Cl)C2(Cl)C1(Cl)Cl (configuration not stated)
active: [7] 10.1 µM
inactive: [1] | [8] | [4] | [5] | [6]

CO/N=C(/C(=O)OC)c1ccccc1COc1ccccc1C
inactive: [1] | [2] | [8]

Nc1ccc2ccccc2c1
not listed: [8] | [9] | [10]
inactive: all other assays above

OCC(F)(F)OC(F)(F)C(F)(F)OC(F)(F)C(F)(F)OC(F)(F)F
active: [4] 46.3 µM and 55.2 µM | [6] 45.4 µM and 14.5 µM | [7] 45.4 µM
inactive: [1] | [2] | [3] | [5] | [7]

CN(C)C(=O)Cl
not listed: [3] | [8]
inactive: all other assays above
